Assay results published in PubChem BioAssay (Tox21).
“And” between values parts separate entries of the source, which are not always exact repeats. Equal entries are not always repeated. Inconclusive results are not listed. A structure can be active in one record and inactive in another. The source made the active and inactive calls. Unless noted, calls come from the whole dose curve; as a rule, active = well fitted curve in the direction sought with a large enough effect in the repeat runs; inconclusive = weak or mixed curves; inactive = no such curve, though single readings can be large; an effect the other way counts as inactive or inconclusive.

Legend:
[1] = qHTS assay to identify small molecule antagonists of the progesterone receptor (PR) signaling pathway - cell viability counter screen (AID 1346798); note: series mostly up to about 92 µM; nearly all actives have a fitted effect of over 50% in size
In short: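 PR-UAS-bla HEK293T cells in medium with 2% charcoal-stripped FBS were treated with compounds plus R5020 for 16 hr at 37C. Cell viability was then read by CellTiter-Glo luminescence after 30 min at room temperature in the same wells.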

[2] = qHTS assay to identify small molecule agonists of the progesterone receptor (PR) signaling pathway - cell viability counter screen (AID 1346799; calls by dose curve; note: nearly all actives have a fitted effect of over 45% in size; note: potency is the fitted concentration of half-maximal effect)
In short: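 PR-UAS-bla HEK293T cells, 3,000 per well in medium with 2% charcoal-stripped FBS, were preincubated 6 hr at 37C, then exposed to compounds for 16 hr; viability was read as CellTiter-Glo luminescence after 30 min at room temperature.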

[3] = qHTS assay to identify small molecule agonists of the TGF-beta/Smad signaling pathway - cell viability counter screen (AID 1346829); note: top concentration of the series differs between compounds; nearly all actives have a fitted effect of over 45% in size
In short: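 HEK 293T SBE-bla line, 5 hr compound exposure at 37 C, multiplexed CellTiter-Glo viability read by luminescence.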

[4] = qHTS assay to identify small molecule agonists of the TGF-beta/Smad signaling pathway (AID 1346859; active = well fitted activation curve with a large enough effect in the signal ratio in the repeat runs, not every such curve was filed as active; the % refers to the signal ratio; note: series mostly up to about 77 µM)
In short: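 HEK 293T cells stably carrying a beta-lactamase reporter driven by the Smad binding element were seeded overnight, exposed to DMSO-dissolved compounds for 5 hr at 37 C, 5% CO2, then loaded with FRET substrate for 2 hr at room temperature.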

[5] = target: Thyrotropin-releasing hormone receptor (Homo sapiens) (UniProt P34981); test: qHTS assay to identify small molecule antagonists of the thyrotropin-releasing hormone receptor (TRHR) signaling pathway (AID 1346877; active = well fitted inhibition curve with a large enough effect in the repeat runs, not every such curve was filed as active; note: series mostly up to about 51 µM)
Thyrotropin-releasing hormone receptor (Homo sapiens), sequence (P34981 whole entry, looked up): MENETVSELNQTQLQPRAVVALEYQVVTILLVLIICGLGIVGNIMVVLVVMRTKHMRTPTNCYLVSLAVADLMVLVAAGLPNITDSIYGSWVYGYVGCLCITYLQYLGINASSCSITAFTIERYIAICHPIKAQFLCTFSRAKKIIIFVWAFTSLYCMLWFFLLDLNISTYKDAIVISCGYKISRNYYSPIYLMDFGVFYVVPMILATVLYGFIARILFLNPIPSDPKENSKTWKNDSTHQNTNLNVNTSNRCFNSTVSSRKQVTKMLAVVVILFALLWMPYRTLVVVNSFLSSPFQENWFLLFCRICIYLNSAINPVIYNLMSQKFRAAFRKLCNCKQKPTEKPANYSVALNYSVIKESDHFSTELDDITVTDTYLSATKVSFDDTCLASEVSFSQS
In short: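 Cells (TRHR-HEK293) are plated and kept 18 h at 37 °C/5% CO2. A calcium-sensitive dye is added for 2 h, compound follows for 5 min at room temperature, and TRH is then given at 1 nM final.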

[6] = target: Thyrotropin-releasing hormone receptor (Homo sapiens) (UniProt P34981); test: qHTS assay to identify small molecule agonists of the thyrotropin-releasing hormone receptor (TRHR) signaling pathway (AID 1346891; calls by dose curve; note: series mostly up to about 58 µM)
In short: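 TRHR-expressing HEK293 cells were plated 18 h at 37 °C/5% CO2, loaded with calcium dye 2 h at 37 °C, then given compound in DMSO; fluorescence was read kinetically for 3 min at 1 s intervals.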

[7] = Human pregnane X receptor (PXR) small molecule agonists, qHTS cell viability counter screen (AID 1346977); note: nearly all actives have a fitted effect of over 50% in size; note: potency is the fitted concentration of half-maximal effect
In short: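 PXR-Luc HepG2 cells in medium with 5% charcoal-stripped FBS were pre-incubated 5hr, then exposed to compounds for 24hr at 37C. Viability was read in the same wells by CellTiter-Fluor fluorescence, reagent added after 23hr with a 1hr incubation.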

[8] = Caspase-3/7 induction in HepG2 cells by small molecules, qHTS assay (AID 1346978); note: nearly all actives have a fitted effect of over 15% in size
In short: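 Wild-type HepG2 cells, 2,000/well, settled 5 hr at 37 C and 5% CO2, then compound-treated for 17 hr; caspase-3/7 activity read by luminescent Caspase-Glo 3/7 after 30 min at room temperature.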

[9] = Caspase-3/7 induction in CHO-K1 cells by small molecules, qHTS cell viability counter screen (AID 1346979); note: nearly all actives have a fitted effect of over 35% in size
In short: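 Wild-type CHO-K1 cells were seeded at 1,500 per well, rested 5hr at 37 C, then exposed to compounds in DMSO. After 16hr, CellTiter-Fluor reagent was added and fluorescence read 1hr later as the viability measure.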

[10] = Caspase-3/7 induction in HepG2 cells by small molecules, qHTS cell viability counter screen (AID 1346981); note: series mostly up to about 92 µM; nearly all actives have a fitted effect of over 30% in size
In short: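 Steps: seed 2,000 HepG2 cells per well; incubate 5 hr at 37 C; pin-add compounds in DMSO; incubate 16 hr; add CellTiter-Fluor; after 1 hr at 37 C and 5% CO2, read fluorescence.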

[11] = target: Nuclear receptor subfamily 1 group I member 2 (Homo sapiens) (UniProt O75469); test: Human pregnane X receptor (PXR) small molecule agonists, qHTS assay (AID 1346982); note: nearly all actives have a fitted effect of over 35% in size; note: potency is the fitted concentration of half-maximal effect
Nuclear receptor subfamily 1 group I member 2 (Homo sapiens), sequence (O75469 whole entry, looked up): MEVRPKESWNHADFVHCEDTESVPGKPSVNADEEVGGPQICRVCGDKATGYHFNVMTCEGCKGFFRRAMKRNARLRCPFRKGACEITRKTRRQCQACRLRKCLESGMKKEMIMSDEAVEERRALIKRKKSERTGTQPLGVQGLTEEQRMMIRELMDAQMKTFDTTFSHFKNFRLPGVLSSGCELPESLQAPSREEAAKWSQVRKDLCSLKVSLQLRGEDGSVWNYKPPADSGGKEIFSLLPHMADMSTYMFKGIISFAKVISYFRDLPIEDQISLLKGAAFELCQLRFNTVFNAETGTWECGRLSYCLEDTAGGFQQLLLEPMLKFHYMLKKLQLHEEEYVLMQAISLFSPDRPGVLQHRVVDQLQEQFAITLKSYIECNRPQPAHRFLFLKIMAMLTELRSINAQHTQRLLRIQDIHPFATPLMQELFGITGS
In short: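 Agonist mode qHTS: PXR-Luc HepG2 cells plated 5 hr before DMSO-dissolved compounds were pinned in, cultured 24 hr at 37 C, 5% CO2; ONE-Glo luminescence readout.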

[12] = target: Nuclear receptor subfamily 1 group I member 2 (Rattus norvegicus) (UniProt Q9R1A7); test: Rat pregnane X receptor (rPXR) activation by small molecules, qHTS assay (AID 1346983); details: rPXR luciferase reporter cells, One-Glo luminescence, 24 h; max activation: stronger effect = higher value; note: nearly all actives have a fitted effect of over 20% in size
Nuclear receptor subfamily 1 group I member 2 (Rattus norvegicus), sequence (Q9R1A7 whole entry, looked up): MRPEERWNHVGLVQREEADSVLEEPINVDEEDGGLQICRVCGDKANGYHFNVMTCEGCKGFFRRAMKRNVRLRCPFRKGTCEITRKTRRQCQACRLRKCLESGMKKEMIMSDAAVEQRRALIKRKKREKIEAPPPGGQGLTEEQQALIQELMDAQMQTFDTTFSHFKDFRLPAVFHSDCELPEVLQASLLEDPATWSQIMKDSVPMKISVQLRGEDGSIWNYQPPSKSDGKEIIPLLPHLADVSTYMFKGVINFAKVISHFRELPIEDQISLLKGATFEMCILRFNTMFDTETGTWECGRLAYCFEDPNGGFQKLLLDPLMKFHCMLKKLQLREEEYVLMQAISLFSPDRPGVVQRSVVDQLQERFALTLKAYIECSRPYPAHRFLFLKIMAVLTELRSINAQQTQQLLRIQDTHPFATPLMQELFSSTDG
In short: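 Cell-based rPXR activation assay: rPXR cells, 2,000 per well, rested 5hr at 37 C, then exposed to compounds in DMSO for 24 hr at 37 C. Luciferase activity read by One-Glo luminescence after 30 min at room temperature.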

[13] = target: Nuclear receptor subfamily 1 group I member 2 (Homo sapiens) (UniProt O75469); test: Human pregnane X receptor (PXR) activation by small molecules, qHTS assay (AID 1346985); note: nearly all actives have a fitted effect of over 40% in size
In short: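 DPX-2 cells (HepG2 co-transfected with a PXR response element and a CYP3A4-promoter luciferase construct) were seeded at 2,000 per well, rested 5 hr at 37C, then exposed to DMSO-dissolved compounds for 24 hr. Activation was read as luciferase luminescence.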

[14] = target: Cytochrome P450 2D6 (Homo sapiens) (UniProt P10635); test: Cytochrome P450 Family 2 Subfamily D Member 6 (CYP2D6) small molecule antagonists: luciferase reporter qHTS assay (AID 1671196); note: nearly all actives have a fitted effect of over 50% in size; note: potency is the fitted concentration of half-maximal effect; for activity change, negative = inhibition: series mostly up to about 120 µM
Cytochrome P450 2D6 (Homo sapiens), sequence (P10635 whole entry, looked up): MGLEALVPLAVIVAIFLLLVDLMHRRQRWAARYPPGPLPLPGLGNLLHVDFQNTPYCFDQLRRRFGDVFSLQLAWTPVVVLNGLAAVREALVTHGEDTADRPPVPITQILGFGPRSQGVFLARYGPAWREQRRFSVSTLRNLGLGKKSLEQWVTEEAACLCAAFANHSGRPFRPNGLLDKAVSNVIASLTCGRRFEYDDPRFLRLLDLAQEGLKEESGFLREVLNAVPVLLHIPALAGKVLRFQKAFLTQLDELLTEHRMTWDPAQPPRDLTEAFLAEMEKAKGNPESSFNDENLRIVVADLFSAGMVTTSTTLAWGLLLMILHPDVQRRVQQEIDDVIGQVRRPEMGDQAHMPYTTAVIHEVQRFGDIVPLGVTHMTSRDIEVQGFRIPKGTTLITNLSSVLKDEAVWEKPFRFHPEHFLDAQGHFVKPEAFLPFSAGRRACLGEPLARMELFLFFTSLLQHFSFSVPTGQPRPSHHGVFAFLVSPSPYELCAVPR
In short: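 P450-Glo format: CYP2D6 converts a proluciferin substrate to luciferin in an NADPH-driven reaction lasting 1 h at room temperature. Light output, proportional to CYP2D6 activity, reflects interference by test chemicals.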

[15] = target: Cytochrome P450 2C19 (Homo sapiens) (UniProt P33261); test: Cytochrome P450 Family 2 Subfamily C Member 19 (CYP2C19) small molecule antagonists: luciferase reporter qHTS assay (AID 1671197); note: nearly all actives have a fitted effect of over 65% in size; note: potency is the fitted concentration of half-maximal effect; for activity change, negative = inhibition: series mostly up to about 120 µM
Cytochrome P450 2C19 (Homo sapiens), sequence (P33261 whole entry, looked up): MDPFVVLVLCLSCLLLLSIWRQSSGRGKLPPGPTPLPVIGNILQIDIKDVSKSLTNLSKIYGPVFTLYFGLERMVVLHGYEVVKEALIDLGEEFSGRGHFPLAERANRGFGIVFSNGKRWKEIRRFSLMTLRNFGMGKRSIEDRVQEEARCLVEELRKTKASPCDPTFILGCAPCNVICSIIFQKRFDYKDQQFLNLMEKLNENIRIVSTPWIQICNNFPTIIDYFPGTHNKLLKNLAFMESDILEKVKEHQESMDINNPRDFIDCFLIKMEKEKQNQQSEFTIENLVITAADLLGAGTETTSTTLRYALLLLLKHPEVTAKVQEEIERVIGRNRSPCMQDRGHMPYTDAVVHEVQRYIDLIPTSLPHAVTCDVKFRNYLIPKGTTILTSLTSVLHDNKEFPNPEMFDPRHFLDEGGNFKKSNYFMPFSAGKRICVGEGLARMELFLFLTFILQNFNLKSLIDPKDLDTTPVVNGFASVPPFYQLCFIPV
In short: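 First, compounds are pinned into enzyme-substrate mix and held 10 min at room temperature. Second, NADPH regeneration solution is added and plates incubate 1 h at 37C. Third, detection reagent is added and luminescence read after 20 min.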

[16] = target: Cytochrome P450 2C9 (Homo sapiens) (UniProt P11712); test: Cytochrome P450 Family 2 Subfamily C Member 9 (CYP2C9) small molecule antagonists: luciferase reporter qHTS assay (AID 1671198); note: nearly all actives have a fitted effect of over 50% in size; note: potency is the fitted concentration of half-maximal effect; for activity change, negative = inhibition: series mostly up to about 120 µM
Cytochrome P450 2C9 (Homo sapiens), sequence (P11712 whole entry, looked up): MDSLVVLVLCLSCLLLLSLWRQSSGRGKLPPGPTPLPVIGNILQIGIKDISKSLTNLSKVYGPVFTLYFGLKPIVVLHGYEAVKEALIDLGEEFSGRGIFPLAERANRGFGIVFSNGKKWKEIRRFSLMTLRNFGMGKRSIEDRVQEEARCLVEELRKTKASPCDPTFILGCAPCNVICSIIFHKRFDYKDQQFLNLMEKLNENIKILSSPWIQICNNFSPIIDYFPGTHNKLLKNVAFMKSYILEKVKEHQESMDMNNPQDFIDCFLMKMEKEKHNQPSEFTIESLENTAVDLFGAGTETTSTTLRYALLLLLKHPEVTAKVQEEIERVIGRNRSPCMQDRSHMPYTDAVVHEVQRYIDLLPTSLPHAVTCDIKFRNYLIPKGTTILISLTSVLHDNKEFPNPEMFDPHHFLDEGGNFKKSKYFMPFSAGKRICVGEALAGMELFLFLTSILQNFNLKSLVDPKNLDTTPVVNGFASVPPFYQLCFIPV
In short: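 P450-Glo proluciferin substrate with CYP2C9 enzyme; 10 min RT preincubation, then NADPH regeneration 1 h at 37C; luciferin detection reagent 20 min RT, luminescence in relative luminescence units.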

[17] = target: Cytochrome P450 1A2 (Homo sapiens) (UniProt P05177); test: Cytochrome P450 Family 1 Subfamily A Member 2 (CYP1A2) small molecule antagonists: luciferase reporter qHTS assay (AID 1671199); note: nearly all actives have a fitted effect of over 50% in size; note: potency is the fitted concentration of half-maximal effect; for activity change, negative = inhibition: series mostly up to about 120 µM
Cytochrome P450 1A2 (Homo sapiens), sequence (P05177 whole entry, looked up): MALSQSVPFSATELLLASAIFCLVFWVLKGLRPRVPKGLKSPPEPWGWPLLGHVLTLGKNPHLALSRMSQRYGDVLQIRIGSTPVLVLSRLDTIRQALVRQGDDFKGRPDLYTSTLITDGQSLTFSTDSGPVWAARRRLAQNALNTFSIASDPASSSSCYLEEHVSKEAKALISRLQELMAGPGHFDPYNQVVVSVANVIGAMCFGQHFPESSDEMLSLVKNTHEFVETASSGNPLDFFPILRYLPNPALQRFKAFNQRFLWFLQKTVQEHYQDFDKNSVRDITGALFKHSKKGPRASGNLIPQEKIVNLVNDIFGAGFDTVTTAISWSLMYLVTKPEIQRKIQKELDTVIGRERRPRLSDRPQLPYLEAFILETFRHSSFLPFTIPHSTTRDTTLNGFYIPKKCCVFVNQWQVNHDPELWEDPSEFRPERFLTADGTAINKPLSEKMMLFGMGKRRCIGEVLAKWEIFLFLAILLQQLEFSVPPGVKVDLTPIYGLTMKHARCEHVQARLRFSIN
In short: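 Inhibition of CYP1A2 conversion of proluciferin to luciferin, detected by luminescence. Reaction run 1 h at room temperature with NADPH regeneration after brief compound preincubation.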

[18] = target: Voltage-gated inwardly rectifying potassium channel KCNH2 (Homo sapiens) (UniProt Q12809); test: Human Ether-a-go-go-Related Gene (hERG) channel small molecule antagonists: fluorescence cell-based qHTS assay (AID 1671200)
Voltage-gated inwardly rectifying potassium channel KCNH2 (Homo sapiens), sequence (Q12809 whole entry, looked up): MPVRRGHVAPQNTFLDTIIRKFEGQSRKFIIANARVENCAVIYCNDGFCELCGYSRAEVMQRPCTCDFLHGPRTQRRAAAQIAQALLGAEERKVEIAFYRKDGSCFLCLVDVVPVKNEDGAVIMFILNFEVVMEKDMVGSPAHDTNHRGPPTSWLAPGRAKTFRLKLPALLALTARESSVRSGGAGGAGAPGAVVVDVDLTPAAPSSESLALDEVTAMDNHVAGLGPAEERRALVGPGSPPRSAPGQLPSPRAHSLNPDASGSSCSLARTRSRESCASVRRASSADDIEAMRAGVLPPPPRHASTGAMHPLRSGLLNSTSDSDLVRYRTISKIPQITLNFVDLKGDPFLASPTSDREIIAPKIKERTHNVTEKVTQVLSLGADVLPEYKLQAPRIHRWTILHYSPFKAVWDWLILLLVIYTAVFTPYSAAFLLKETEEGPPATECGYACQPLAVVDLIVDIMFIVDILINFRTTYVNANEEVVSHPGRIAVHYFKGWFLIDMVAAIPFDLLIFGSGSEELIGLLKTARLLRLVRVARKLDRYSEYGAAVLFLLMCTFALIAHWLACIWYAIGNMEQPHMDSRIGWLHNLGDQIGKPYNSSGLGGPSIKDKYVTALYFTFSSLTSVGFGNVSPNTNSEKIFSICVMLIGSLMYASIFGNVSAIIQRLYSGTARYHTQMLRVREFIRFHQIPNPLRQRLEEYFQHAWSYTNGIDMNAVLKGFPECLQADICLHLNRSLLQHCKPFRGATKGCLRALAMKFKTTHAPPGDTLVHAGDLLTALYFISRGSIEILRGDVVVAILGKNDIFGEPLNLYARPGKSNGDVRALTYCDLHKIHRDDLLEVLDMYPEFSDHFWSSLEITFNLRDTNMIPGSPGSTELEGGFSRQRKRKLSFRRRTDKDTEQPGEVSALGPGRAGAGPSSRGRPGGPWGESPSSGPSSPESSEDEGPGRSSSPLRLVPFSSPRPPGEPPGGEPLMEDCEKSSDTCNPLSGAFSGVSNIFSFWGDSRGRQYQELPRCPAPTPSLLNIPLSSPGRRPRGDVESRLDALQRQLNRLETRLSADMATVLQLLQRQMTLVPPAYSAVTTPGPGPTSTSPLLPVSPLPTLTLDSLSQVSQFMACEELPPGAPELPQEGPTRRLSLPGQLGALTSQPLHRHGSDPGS
In short: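 U2OS cells expressing the channel were plated at 1000 cells/well, incubated overnight at 37 C, then loaded with FluxOR II thallium-sensitive dye for 1 h at room temperature in the dark, with a further 10 min at room temperature before stimulation.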

[19] = Caspase-3/7 induction in CHO-K1 cells by small molecules, qHTS assay (AID 1346980); note: nearly all actives have a fitted effect of over 15% in size
In short: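 Wild-type CHO-K1 cells exposed to compounds for 17hr at 37 C, 5% CO2. Caspase-3/7 activity then measured by Caspase-Glo 3/7 luminescence after 30min at room temperature.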

[20] = qHTS assay to identify small molecule antagonists of the TGF-beta/Smad signaling pathway - cell viability counter screen (AID 1346824); note: nearly all actives have a fitted effect of over 50% in size
In short: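 SBE-bla HEK 293T cells, incubated overnight, then compound plus 0.25 ng/mL TGF-beta1 (stock added) for 5 hr at 37 C. Viability was read in the same wells by CellTiter-Glo luminescence after 30 min at room temperature.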
% is set by controls: 0 for no effect and ±100 for the full control effect.

CC(=O)Nc1ccccc1
inactive: Potency [1] | Potency [2] | Potency [3] | outcome [4] | Potency [5] | outcome [6] | Potency [7] | Potency [8] | Potency [9] | Potency [10] | Potency [11] | max activation [12] -1.12% | Potency [13] | Potency [14] | Potency [16] | Potency [17] | outcome [18]
71.3 µM (active) and inactive: Potency [15]

OCc1cccnc1
inactive: Potency [1] | Potency [2] | Potency [3] | outcome [4] | Potency [5] | outcome [6] | Potency [7] | Potency [8] | Potency [9] | outcome [19] | Potency [10] | outcome [18]

C=C(C)C(=O)Nc1ccc(Cl)c(Cl)c1
active: Potency [11] 61.8 µM and 54.3 µM | Potency [15] 22.7 µM and 31.6 µM | Potency [16] 36 µM and 63 µM | Potency [17] 2.86 µM and 5 µM
inactive: Potency [1] | Potency [2] | Potency [3] | outcome [4] | Potency [5] | outcome [6] | Potency [7] | Potency [8] | Potency [10] | Potency [14] | outcome [18]

Cc1cnc(C(=O)NCCc2ccc(S(=O)(=O)NC(=O)NC3CCCCC3)cc2)cn1
inactive: Potency [1] | Potency [2] | Potency [3] | outcome [4] | Potency [7] | Potency [8] | Potency [9] | Potency [10] | Potency [11]

CC(C)c1ccc(S(=O)(=O)O)cc1
inactive: Potency [1] | Potency [2] | Potency [3] | outcome [4] | Potency [7] | Potency [8] | Potency [9] | outcome [19] | Potency [10] | Potency [11] | Potency [14] | Potency [15] | Potency [16] | Potency [17] | outcome [18]

CC1=CCC2CC1C2(C)C (stereo not drawn)
inactive and 7.1 µM (active): Potency [14]
inactive: Potency [1] | Potency [2] | Potency [3] | outcome [4] | Potency [5] | outcome [6] | Potency [7] | Potency [8] | Potency [9] | Potency [10] | Potency [11] | max activation [12] -0.804% | Potency [13] | Potency [15] | Potency [17] | outcome [18]

C[C@H]1C[C@H]2[C@@H]3CCC4=CC(=O)C=C[C@]4(C)[C@@]3(F)[C@@H](O)C[C@]2(C)[C@@]1(O)C(=O)CO
inactive: Potency [1] | Potency [20] | Potency [3] | outcome [4] | Potency [7] | Potency [8] | Potency [9] | Potency [10] | outcome [18]
22.4 µM (active) and inactive: Potency [17]

C/C=C1/CC2C=CC1C2 (stereo not drawn)
inactive: Potency [1] | Potency [2] | Potency [3] | outcome [4] | Potency [5] | outcome [6] | Potency [7] | Potency [8] | Potency [9] | Potency [10] | Potency [14] | Potency [15] | Potency [17] | outcome [18]
inactive and 54.5 µM (active): Potency [11]

COc1ccc(Cl)cc1C(=O)NCCc1ccc(S(=O)(=O)NC(=O)NC2CCCCC2)cc1
inactive: Potency [1] | Potency [2] | Potency [3] | Potency [5] | outcome [6] | Potency [7] | Potency [8] | Potency [9] | Potency [10] | Potency [14] | Potency [15] | Potency [17]

CCCCCOC(C)=O
active: Potency [16] 10 µM
inactive: Potency [1] | Potency [2] | Potency [3] | outcome [4] | Potency [5] | outcome [6] | Potency [7] | Potency [8] | Potency [9] | Potency [10] | Potency [11] | Potency [14] | Potency [17] | outcome [18]
32.1 µM (active) and inactive: Potency [15]

CCN(CC)CCCC(C)Nc1ccnc2cc(Cl)ccc12 (stereo not drawn)
inactive: activity change, negative = cytotoxicity [1] 3.8% [at 8.39 µM] | activity change, negative = cytotoxicity [3] -0.0742% [at 6.97 µM] and -3.92% [at 15.8 µM] | activation [4] 1.95% [at 6.97 µM] and -1.03% [at 15.8 µM] | activity, negative = inhibition [5] 0.384% [at 4.65 µM] and -4.99% [at 10.5 µM] | activation [6] 0.225% [at 5.23 µM] and -0.0196% [at 11.8 µM] | activity change, negative = cytotoxicity [7] -20.8% [at 8.39 µM] | caspase activation [8] 1.19% [at 8.39 µM] and -0.361% [at 19 µM] | activity change, negative = cytotoxicity [9] -0.939% [at 8.39 µM] and -3.64% [at 19 µM] | caspase-3/7 activation [19] 0.759% [at 8.39 µM] and -0.715% [at 19 µM] | activity change, negative = cytotoxicity [10] -14.1% [at 8.39 µM] and -16.1% [at 19 µM] | activation [11] 3.19% [at 8.39 µM] and -3.77% [at 19 µM] | max activation [12] -1.5% | Potency [13] | activity change, negative = inhibition [18] 0.661% [at 6.97 µM] and 1.69% [at 15.8 µM]
active: Potency [7] 13 µM

C=C(C)C(=O)O[C@H]1C[C@@H]2CC[C@@]1(C)C2(C)C
inactive: Potency [20] | Potency [3] | outcome [4] | Potency [5] | outcome [6] | Potency [7] | Potency [8] | Potency [9] | outcome [19] | Potency [10] | Potency [11] | Potency [14] | Potency [17] | outcome [18]
17.7 µM (active) and inactive: Potency [15]
8.58 µM (active) and inactive: Potency [2]

CC1=CC(=O)NS(=O)(=O)O1
inactive: Potency [1] | Potency [2] | Potency [3] | outcome [4] | Potency [5] | outcome [6] | Potency [7] | Potency [8] | Potency [9] | outcome [19] | Potency [10] | max activation [12] -3.96% | outcome [18]
